Counter-ions that a name gives are not always drawn.
Tests used:
Conditions in all cases: compound concentration in added solution (µM; 5 µl added to 20 µl cells): 10; 18 h
A431 [1] = experiment: LBPA endosome anti-LBPA integrated intensity (sum per cell), Z-score; higher = more LBPA staining
Method in brief: (§1)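 After 18 h on 5 µl of 10 µM compound solution in duplicate 384-well imaging plates, HeLa MZ or A431 cells, seeded at 3,500 per well in 20 µl, were fixed with 4% PFA. They were then labelled with 6C4 anti-LBPA antibody, filipin, propidium iodide and CellTracker green, and four 20× fields were recorded per well. Integrated LBPA or filipin intensity per cell, whole-cell or within LBPA endosomes, came from MetaXpress segmentation and was normalised to Z-scores in AcuityXpress.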

HeLa MZ [2] = experiment: as above
Method in brief: as §1

A431 [3] = experiment: whole-cell filipin (free cholesterol) integrated intensity, Z-score; higher = more cholesterol staining
Method in brief: as §1

HeLa MZ [4] = experiment: as above
Method in brief: as §1

A431 [5] = experiment: filipin (cholesterol) integrated intensity within LBPA endosomes, Z-score; higher = more cholesterol in LBPA endosomes
Method in brief: as §1

HeLa MZ [6] = experiment: as above
Method in brief: as §1

| Structure (SMILES) | LBPA endosome anti-LBPA integrated intensity (z-score) (A431 [1]) | LBPA endosome anti-LBPA integrated intensity (z-score) (HeLa MZ [2]) | whole-cell filipin (z-score) (A431 [3]) | whole-cell filipin (z-score) (HeLa MZ [4]) | filipin (z-score) (A431 [5]) | filipin (z-score) (HeLa MZ [6]) |
| --- | --- | --- | --- | --- | --- | --- |
| C=C(CC)C(=O)c1ccc(OCC(=O)O)c(Cl)c1Cl [Ethacrynic acid] | -0.359 | -0.213 | -0.0585 | 0.416 | -0.423 | -0.312 |
| CC(=O)OCC(=O)[C@@]1(O)[C@H](C)C[C@H]2[C@@H]3CCC4=CC(=O)C=C[C@]4(C)[C@@]3(F)[C@@H](O)C[C@@]21C [Dexamethasone acetate] | -0.279 | -0.245 | -0.619 | -0.504 | -0.34 | -0.593 |
| CC(=O)[C@H]1CC[C@H]2[C@@H]3CC=C4C[C@@H](O)CC[C@]4(C)[C@H]3CC[C@]12C [Pregnenolone] | 2.84 | 2.65 | 1.33 | 1.33 | 2.1 | 1.2 |
| CN1CCCC(CC2c3ccccc3Sc3ccccc32)C1 (stereo not drawn) [Metixene hydrochloride] | 3.73 | 1.25 | 0.301 | -0.563 | 3.15 | 1.94 |
| CO/N=C(\C(=O)N[C@@H]1C(=O)N2C(C(=O)O)=C(C[N+]3(C)CCCC3)CS[C@H]12)c1csc(N)n1 [Cefepime hydrochloride] | -0.483 | -1.02 | -0.176 | -0.327 | -0.47 | -0.504 |
| CO/N=C(\C(=O)N[C@@H]1C(=O)N2C(C(=O)O)=C(COC(C)=O)CS[C@H]12)c1csc(N)n1 [Cefotaxime sodium salt] | -0.36 | -0.201 | -0.822 | -0.63 | -0.554 | -0.583 |
| O=C(c1ccc(F)cc1)C1CCN(CCn2c(=O)[nH]c3ccccc3c2=O)CC1 [Ketanserin tartrate hydrate] | 0.533 | 0.294 | 0.959 | 0.523 | 0.805 | 0.808 |
| CN1CCN(c2c(F)cc3c(=O)c(C(=O)O)cn(CCF)c3c2F)CC1 [Fleroxacin] | -0.492 | -0.0484 | -0.0639 | 0.23 | -0.354 | -0.239 |
| COc1ccc(C(=O)NCc2cccnc2)cc1C(=O)NCc1cccnc1 [Picotamide monohydrate] | -0.303 | -0.286 | -0.472 | -0.0549 | -0.457 | -0.612 |
| Clc1ccc(CCC(Cn2ccnc2)Sc2c(Cl)cccc2Cl)cc1 (stereo not drawn) [Butoconazole nitrate] | 1.95 | 2.23 | 1.71 | 2.17 | 2.22 | 2.14 |
| N/C(=N\C(=O)c1nc(Cl)c(N)nc1N)NCc1ccccc1 [Benzamil hydrochloride] | 0.224 | 1.13 | 0.167 | 0.672 | -0.0522 | 0.566 |
| Cc1cccc(N(C)C(=S)Oc2ccc3ccccc3c2)c1 [Tolnaftate] | 0.133 | 0.375 | -0.581 | -0.535 | -0.301 | -0.655 |
| CC1CC(OC(=O)c2ccccc2O)CC(C)(C)C1 (stereo not drawn) [Homosalate] | -0.265 | -0.48 | -0.0483 | 0.0325 | -0.434 | -0.566 |
| COc1c(N2C[C@@H]3CCCN[C@@H]3C2)c(F)cc2c(=O)c(C(=O)O)cn(C3CC3)c12 [Moxifloxacin] | -0.595 | -1.37 | -0.138 | -0.0544 | -0.469 | -0.207 |
| OC(CCN1CCCC1)(c1ccccc1)C1CCCCC1 (stereo not drawn) [Procyclidine hydrochloride] | -0.0883 | 0.3 | 0.506 | 0.736 | 0.0344 | 0.437 |
| CN(C)CCCN1c2ccccc2Sc2ccc(C(F)(F)F)cc21 [Triflupromazine hydrochloride] | 3.06 | 1.61 | 0.711 | 0.675 | 2.23 | 2.87 |
| CCN(CC)C(=O)/C(C#N)=C/c1cc(O)c(O)c([N+](=O)[O-])c1 [Entacapone] | -0.554 | -0.84 | -0.719 | 0.0172 | -0.479 | -0.52 |
| CC1(C)S[C@@H]2[C@H](NC(=O)[C@H](N)c3ccccc3)C(=O)N2[C@H]1C(=O)OC1OC(=O)c2ccccc21 (stereo partly drawn) [Talampicillin hydrochloride] | -0.446 | 0.322 | -0.121 | 0.482 | -0.392 | -0.35 |
| COc1cnc(NS(=O)(=O)c2ccc(N)cc2)nc1 [Sulfameter] | -0.428 | -0.0725 | -0.426 | -0.359 | -0.447 | -0.542 |
| CC(C)(Sc1cc(C(C)(C)C)c(O)c(C(C)(C)C)c1)Sc1cc(C(C)(C)C)c(O)c(C(C)(C)C)c1 [Probucol] | -0.46 | -0.408 | -0.766 | -0.622 | -0.482 | -0.445 |
| CN[C@@H]1[C@@H](O[C@H]2O[C@H](CO)[C@@H](N)[C@H](O)[C@H]2O)OC2C[C@@H](N)[C@@H](O[C@H]3[C@H](O)[C@@H](O)[C@H](N)C[C@@H]3N)OC2[C@@H]1O (stereo partly drawn) [Apramycin] | -0.469 | -0.358 | -0.077 | -0.329 | -0.402 | -0.523 |
| CC(C(=O)O)c1ccc(C(=O)c2cccs2)cc1 (stereo not drawn) [Suprofen] | -0.328 | 0.404 | 0.0494 | 0.84 | -0.289 | -0.21 |
| Nc1ncnc2c1ncn2[C@@H]1O[C@H](CO)[C@@H](O)[C@@H]1O [Vidarabine] | -0.521 | 0.0226 | -0.393 | 0.669 | -0.496 | -0.54 |

From the supplement of paper PMC6607015
